# This is a sample that favours compounds with a hit; in the whole collection about 7.3% have one here.
# ELG1 genotox = inducers of genotoxicity in HEK293T ELG1-luciferase cells. HEK293T ELG1-luciferase reporter, luminescence, 16 h. Potency, µM (top dose mostly 46 µM), actives largely listed as activators. 330,000 tested, 1.3% active. AID 504466; note: nearly all actives have a fitted effect of over 60% in size
#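 Quantitative HTS format in 1536-well plates. HEK293T ELG1-luciferase reporter cells receive test compound and are incubated 16 hr at 37 °C, 5% CO2; ONE-Glo added, 30 min room temperature, then luminescence read.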
# Luc counter = counter-screen: inhibitors of Kinase-Glo firefly luciferase. Q27757. Kinase-Glo luciferase, ATP luminescence, 8 min. Potency, µM (doses to about 38.3 µM), actives largely listed as inhibitors. 200,000 tested, 0.28% active. AID 1379; note: nearly all actives have a fitted effect of over 60% in size
#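 Light output from Kinase-Glo luciferase with luciferin and 10 uM ATP in 50 mM imidazole pH 7.2, KCl, MgCl2, Tween 20, BSA; compound pin-delivered, 8-min ambient incubation, then luminescence read.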
# SMN2 splice enh = increases expression of the SMN2 splice variant; Potency, µM (titrated, usually from 46.1 µM), usual class: activators; HEK293 SMN2-luciferase splicing reporter, luminescence, 30-36 h; 210,000 tested, 2.8% active; note: nearly all actives have a fitted effect of over 55% in size
#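 HEK293 cells carry an SMN2 […]–luciferase reporter in which exon 7 inclusion puts luciferase in frame. Cells were plated 10-12 h before compound addition, then incubated 30-36 h at 37C. ONE-Glo luminescence was read; sodium butyrate at 4.5 mM final served as control.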
# Rab9 prom act = activates the Rab9 promoter; 320,000 tested, 2.8% active; Huh7 Rab9 promoter-luciferase reporter, luminescence, 24 h; AID 485297; Potency, µM (series often up to 9.22 µM), actives largely listed as activators; note: nearly all actives have a fitted effect of over 60% in size
#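 Rab9 promoter-driven luciferase in stably transfected Huh7 cells; 1500 cells/well rested 2 h, exposed to compound in DMSO for 24 h at 37 °C, 5% CO2. Luminescence read 10 min after adding luciferase reagent at ambient temperature.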
# NPC1 promoter act = NPC1 promoter activation; Huh7 NPC1 promoter luciferase reporter, 24 h; Potency, µM (titrated, usually from 9.22 µM), actives largely listed as activators; 320,000 tested, 2.4% active; note: nearly all actives have a fitted effect of over 60% in size
#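 Luminescence read-out of NPC1 promoter-driven luciferase in stably transfected Huh7 cells; compounds delivered in DMSO and left 24 h at 37C, 5% CO2, qHTS titration format.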
# FLuc modulator = inhibits or activates purified firefly luciferase, miR-21 counter-screen; purified FLuc, Km substrates, luminescence inhibition; P08659; AID 588342; 360,000 tested, 6.9% active; Potency, µM (highest dose often 57.5 µM), actives largely listed as inhibitors; note: nearly all actives have a fitted effect of over 55% in size
# Target sequence (P08659 whole entry, looked up): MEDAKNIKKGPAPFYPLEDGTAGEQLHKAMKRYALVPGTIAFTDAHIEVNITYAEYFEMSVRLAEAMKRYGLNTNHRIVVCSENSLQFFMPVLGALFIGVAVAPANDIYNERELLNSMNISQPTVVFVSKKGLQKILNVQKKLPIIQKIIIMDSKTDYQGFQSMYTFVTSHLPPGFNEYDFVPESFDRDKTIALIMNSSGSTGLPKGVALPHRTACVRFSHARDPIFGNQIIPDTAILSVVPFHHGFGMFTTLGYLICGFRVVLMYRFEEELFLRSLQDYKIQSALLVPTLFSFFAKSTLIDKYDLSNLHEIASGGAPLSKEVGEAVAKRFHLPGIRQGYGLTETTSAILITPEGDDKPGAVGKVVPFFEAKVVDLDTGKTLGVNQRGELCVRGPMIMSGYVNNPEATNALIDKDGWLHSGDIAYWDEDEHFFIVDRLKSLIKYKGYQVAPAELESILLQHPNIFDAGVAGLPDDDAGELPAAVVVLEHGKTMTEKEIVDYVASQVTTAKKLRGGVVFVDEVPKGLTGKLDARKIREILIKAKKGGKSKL
#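 Purified P. pyralis luciferase (10nM final) with 10uM D-luciferin and 10uM ATP (Km levels) in 50mM Tris acetate pH 7.5, 10mM Mg acetate, 0.01% Tween-20, 0.05% BSA; qHTS 6-point titration, ~60 µM downward; luminescence read.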
# Numbers stand for hits; - = inactive; ? = inconclusive; . = no result shown; [ ] = another dose, or the depositor's remark. Calls come from the whole dose curve; as a rule, active = well fitted curve in the direction sought with a large enough effect; inconclusive = small, poorly fitted or top-dose-only effect, or another doubt; inactive = no such curve, though single readings can be large; an effect the other way counts as inactive or inconclusive.
SMILES,ELG1 genotox,Luc counter,SMN2 splice enh,Rab9 prom act,NPC1 promoter act,FLuc modulator
Cn1c(=O)cc(OCC(=O)NCc2ccccn2)c2ccccc21,-,-,-,-,-,-
COc1cccc(NC(=O)COc2ccc(C)cc2)c1,?,-,-,-,-,12µM
COc1cccc(/C=N/NC(=S)NC2CC3CC2C2C=CCC32)c1O (stereo not drawn),-,.,.,-,-,5.4µM
O=C(c1csnn1)N1CCC[C@@]2(CCN(c3ccncc3)C2)C1,.,-,-,.,.,.
O=C(O)c1ccccc1SCc1cn2cc(Cl)ccc2n1,?,-,?,3.2µM,?,11µM
COc1ccc(NC(=O)COC(=O)C2CCC2)cc1Cl,-,.,.,-,-,-
CCN(CC)S(=O)(=O)c1ccc2oc(Nc3ccc(OC)cc3OC)nc2c1,-,.,.,-,-,-
CCc1nnc(NS(=O)(=O)c2ccc(NC(=O)c3ccc(S(=O)(=O)N(CC)CC)cc3)cc2)s1,-,.,.,-,-,-
Cc1ccc(C(=O)Cn2cnc3ccccc3c2=O)cc1C,.,-,?,.,.,19µM
CCCCCCCCCCCCCCCCCCc1ccc(C(=O)/C=C/C(=O)O)cc1,.,.,-,.,.,.
C[C@@H](O)CC(=O)O,-,.,.,-,-,-
CSc1nc2sc3c(c2c(=S)[nH]1)CC(C)(C)OC3,-,.,.,-,-,19µM
Cc1cnc(NC(=O)COc2ccccc2Cl)s1,?,-,0.794µM,0.251µM,0.1µM,0.269µM
O=c1sc(Nc2ccccc2)nc2ccsc12,18µM,-,-,?,-,12µM
O=C(Cc1ccc(Cl)cc1)c1ccc(O)cc1,?,.,.,3.5µM,3.5µM,15µM
CCCCc1n[nH]c2c1/C(=N/O)CC(C)(C)C2,-,-,-,-,-,-
CCc1ccc(NC(=O)Nc2cnccn2)cc1,?,.,.,3.5µM,?,11µM
Cn1c(=O)[nH]c(=O)c2c1nc(N1CCOCC1)n2CCN1CCOCC1,-,-,-,-,-,-
N#Cc1cccc(NCC(=O)Nc2ccc3c(c2)OCCO3)c1,2.31µM,-,12.6µM,0.398µM,0.631µM,6.01µM
O=C(N[C@@H]1C/C=C\C[C@H](CC(=O)N(CCO)Cc2ccccc2)C(=O)N[C@@H](Cc2c[nH]c3ccccc23)COC1=O)OCC1c2ccccc2-c2ccccc21,-,.,.,.,.,.
COc1cccc(/C=C2\SC(=O)N(CC(=O)NCCCn3ccnc3)C2=O)c1,-,.,.,-,-,23.9µM
O=C1NN(c2cccc(Br)c2)C(=O)/C1=C/c1cccs1,-,.,.,-,-,9.53µM
O=C(NC(=S)Nc1ccc2c(c1)OCCO2)c1ccc(F)cc1Cl,?,-,13µM,-,-,13µM
CCOC(=O)c1c(NC(=O)c2cccs2)sc(C)c1CC,-,-,-,-,-,-
O=C(O)c1cccc(NC(=O)c2cn(-c3ccccc3)nc2-c2ccncc2)c1,-,-,-,-,-,16.9µM
SMILES,ELG1 genotox,Luc counter,SMN2 splice enh,Rab9 prom act,NPC1 promoter act,FLuc modulator
COc1cccc(-c2nn(-c3ccc(C)cc3)cc2C(=O)NCC2CCCO2)c1 (stereo not drawn),-,.,.,-,-,9.5µM
Cc1nn(-c2ccccc2)c(N)c1N=Nc1ccccc1,?,-,13µM,2µM,2.8µM,6.7µM
O=C(Nc1ccccc1C(F)(F)F)c1cc(-c2ccc3c(c2)OCCO3)on1,.,.,.,.,.,0.38µM
Cc1cccc(Nc2n[nH]c(C)c2[N+](=O)[O-])c1,5.8µM,-,?,3.2µM,2.5µM,15µM
CN(Cc1nc2ccccc2[nH]1)Cc1nc(CC2CC2)no1,-,-,.,-,-,?
CCc1cc(CNC(=O)c2cc(COc3ccc(C)nc3)on2)on1,?,.,.,?,?,17µM
COc1ccc2ccccc2c1C1CC(=O)N2CN(C)CSC2=C1C#N (stereo not drawn),-,-,-,-,-,?
COC(=O)COc1cccc(NC(=O)c2ccc(C)cc2)c1,-,-,-,-,-,12µM
COC(=O)/C(C#N)=C/c1c[nH]c2ccccc12,?,-,-,-,-,?
COc1ccc(-c2nc3cc(C(C)C)ccc3o2)cc1NC(=O)c1ccccc1[N+](=O)[O-],.,.,-,.,.,2.7µM
COc1ccc(CCNC(=O)CN2C(=O)NC(CCSC)C2=O)cc1 (stereo not drawn),-,-,-,-,-,-
O=S(=O)(NC1CCCCC1N1CCN(c2ccc(F)cc2)CC1)c1ccc(Cl)cc1 (stereo not drawn),-,.,.,-,-,-
COc1ccc(CCNc2nc(-c3sc(N)nc3C)cs2)cc1OC,-,-,-,-,-,?
COc1cccc(/C=C2\CCCCC2=O)c1,-,.,.,-,-,?
COCC(=O)N1CCC2(CC1)CN(C(=O)Nc1cccc(F)c1)C2,.,-,-,.,.,.
COc1cc(/C=C/C(=O)Nc2ccc(N3CCCCC3)c(S(=O)(=O)Nc3ccccc3Cl)c2)cc(OC)c1OC,-,-,-,-,-,-
CCN(CC)C(=S)SCC(=O)c1ccc(F)cc1,?,-,18µM,2.5µM,2.5µM,15µM
CN(C)c1ccc(NC(=O)c2cccc(N3C(=O)C4C5C=CC(C5)C4C3=O)c2)cc1 (stereo not drawn),?,-,-,3.2µM,1.8µM,11µM
CC1(C)CC(=O)C2=C(C1)c1c(ccc3ncccc13)NC2c1cccs1 (stereo not drawn),?,-,-,-,-,-
CCOC(=O)C1=C(C(F)(F)F)Nc2ncnn2C1c1cc(OC)c(OC)cc1OC (stereo not drawn),-,-,-,-,-,-
CCOc1ccc(/C=C/c2nc3ccccc3n2S(=O)(=O)c2cccc(Cl)c2)cc1,.,.,5µM,.,.,0.95µM
O=C(NC(C(=O)c1ccccc1)N1CCCCCC1)c1ccco1 (stereo not drawn),-,-,-,-,-,-
COc1ccccc1NS(=O)(=O)c1cccc(NC(=O)c2cc3ccccc3oc2=O)c1,23µM,-,14µM,3.2µM,2.5µM,11µM
Cn1ccsc1=NC(=O)c1ccccc1F,-,-,-,-,-,-
CCN(CC)c1ccc(NC(=O)CSc2nc(C3CC3)nc3ccccc23)cc1C,-,.,.,-,-,-
SMILES,ELG1 genotox,Luc counter,SMN2 splice enh,Rab9 prom act,NPC1 promoter act,FLuc modulator
Cc1ccc(OC(C)C(=O)O)cc1C (stereo not drawn),-,-,-,-,-,-
CCOC(=O)c1cnc2ccc(OC)cc2c1NCCc1ccc(OC)c(OC)c1,-,-,-,-,-,-
N/C(=N\OC(=O)c1ccc2c(c1)OCO2)c1ccc(Cl)cc1,?,?,?,?,2.82µM,0.849µM
COc1ccc([C@@H]2[C@@H]3C(=O)N(C(C)(C)C)C(=O)[C@@H]3[C@]3(Cc4ccccc4)C(=O)N(c4cccc(F)c4)C(=O)N23)cc1,-,.,.,-,-,-
Cc1nc2ccn(Cc3cccs3)c(=O)c2cc1C(=O)N1CCN(c2ccc(F)cc2)CC1,.,.,.,.,.,-
O=C(O)c1cc(-c2ccccc2)nc2nc(N3CCCCC3)sc12,-,-,-,-,-,17µM
O=C(c1ccccc1)c1nc2ccccc2[nH]c1=O,-,-,-,-,-,-
Cc1c(CC(=O)O)c(=O)oc2cc3oc4c(c3cc12)CCCC4,-,.,.,-,-,26.9µM
Cc1noc(C)c1COC(=O)c1ccc(-c2nc3ccccc3s2)s1,7.3µM,-,10µM,3.5µM,?,5.4µM

# High-throughput results as filed in PubChem BioAssay.
